Assay results taken from PubChem BioAssay (NCI).
Values joined by “and” are separate entries in the source; they are usually repeats but may differ in a detail not shown here. Identical values can stand only once. Compounds without any hit were thinned out: in the full panel of roughly 83,000, 20% have a hit.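 Method: cells in 96-well plates; compound added at one concentration; 48 h incubation; percent growth measured; values under 10 scored active.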 Values without a mark were called inactive. Active and inactive are the calls of the source.

The compounds below were run on T-47D breast (assay: NCI-60 one-dose screen, 48 h (100 = growth as untreated, 0 = no growth, -100 = all killed)). Conditions: 100 µM.

| Structure (SMILES) | growth |
| --- | --- |
| CCN(Cc1ccccc1)c1ccc(/C=C2\COc3ccccc3C2=O)cc1 | 12.3% |
| CC(=O)/C=C/c1ccc(OCc2ccc(C(C)(C)C)cc2)cc1 | 5.88% (active) |
| CC(=O)/C=C/c1ccc(N(CCO)Cc2ccc(C(C)(C)C)cc2)cc1 | -83.2% (active) |
| O=C(/C=C/c1cccc(Oc2ccc(Cl)cc2)c1)c1ccccc1 | -72% (active) |
| COc1ccc(C(=O)/C=C/c2ccc(OCc3cccc(C(F)(F)F)c3)c(OC)c2)cc1OC | 11.3% |
| CC(=O)/C=C/c1ccc(OCc2ccc(Cl)cc2)cc1 | 20.2% |
| COc1ccc(C(=O)/C=C/c2ccc(OCc3ccc(Cl)cc3)cc2)cc1OC | 41.5% |
| CC(=O)/C=C/c1ccc(N(C)Cc2ccc(C(C)(C)C)cc2)cc1 | -53.9% (active) |

Each compound was assayed on BT-549 breast in the same assay as above. Conditions: 10 µM.

| Structure (SMILES) | growth [%] |
| --- | --- |
| CCN(Cc1ccccc1)c1ccc(/C=C2\COc3ccccc3C2=O)cc1 | 95.6 |
| CC(=O)/C=C/c1ccc(OCc2ccc(C(C)(C)C)cc2)cc1 | 103 |
| CC(=O)/C=C/c1ccc(N(CCO)Cc2ccc(C(C)(C)C)cc2)cc1 | 79 |
| O=C(/C=C/c1cccc(Oc2ccc(Cl)cc2)c1)c1ccccc1 | 102 |
| COc1ccc(C(=O)/C=C/c2ccc(OCc3cccc(C(F)(F)F)c3)c(OC)c2)cc1OC | 95.2 |
| CC(=O)/C=C/c1ccc(OCc2ccc(Cl)cc2)cc1 | 102 |
| COc1ccc(C(=O)/C=C/c2ccc(OCc3ccc(Cl)cc3)cc2)cc1OC | 115 |
| CC(=O)/C=C/c1ccc(N(C)Cc2ccc(C(C)(C)C)cc2)cc1 | 101 |

Same assay, conditions: 10 µM unless noted

| Structure (SMILES) | growth |
| --- | --- |
| CCOC(=O)c1ccc(Nc2ncnc3c2cnn3-c2cccc(F)c2)cc1 | 100% |
| O=S(=O)(O)c1ccc(N=Nc2ccc(N=Nc3cccc4ccccc34)c(S(=O)(=O)O)c2)cc1 | 108% |
| CC[C@@H]1NC(=O)[C@H]([C@H](O)[C@H](C)C/C=C/c2ccc(CN3C(=O)C(C)=C(C)C3=O)cc2)N(C)C(=O)[C@H](C(C)C)N(C)C(=O)[C@H](CC(C)C)N(C)C(=O)[C@H](CC(C)C)N(C)C(=O)[C@@H](C)NC(=O)[C@H](C)NC(=O)[C@H](CC(C)C)N(C)C(=O)[C@H](C(C)C)NC(=O)[C@H](CC(C)C)N(C)C(=O)CN(C)C1=O | 82.4% |
| COc1nc(=O)n(C2C=CC(=O)O2)cc1F (stereo not given) | 81.2% |
| COc1ccc(-c2csc(NC(=O)CN3CCN(CCO)CC3)n2)cc1NS(=O)(=O)c1cccc2c(N(C)C)cccc12 | 82.1% |
| O=C1/C(=C/c2ccc(-c3cccc(C(F)(F)F)c3)o2)SC(=S)N1CCc1ccc(O)cc1 | 75.7% |
| BrC1=C(Br)C(Br)(Br)C(Br)=C1Br | 88.9% |
| OCc1cc(CN2CCCCC2)c(O)c2ncccc12 | 59.7% |
| COc1ccc(C2=C(CN)C(O)NC(=NCC(=O)c3ccc4ccccc4c3)N2)cc1 (stereo not given) | 99% |
| N#CSc1c[nH]c2ccc(/C=C/C(=O)/C=C(/C=C/c3ccc4[nH]cc(SC#N)c4c3)OB(F)F)cc12 | -10.2% (active) |
| COc1ccc(Oc2nc(Nc3ccc(N4CCOCC4)cc3)ncc2NC(=O)c2cc(OC)cc(OC)c2)cc1 | 90.1% |
| COc1ccc2c(c1)oc1c(C)c3c(c(C)c12)C(=O)N(Nc1ccccc1)C3=O | 91.6% |
| COc1ccc(/C=C2/C(=O)N=C3N2NC(c2ccccc2)=CN3c2ccccc2)cc1 | 96% |
| O=C1/C(=C/c2ccccc2[N+](=O)[O-])Cc2ccccc21 | 19.4% and 27.3% |
| COc1ccc2c(c1)CCNC21C(=O)Nc2c(Br)cc(Br)cc21 (stereo not given) | 103% |
| O=C(N/N=C/c1ccc(O)cc1O)c1cccc(Nc2ccnc(C(F)(F)F)c2)c1 | 42.3% |
| O=C(c1cccc(Br)c1)N1CCN(c2ccnc3cc(Cl)ccc23)CC1 | 112% |
| CCCCCC#CC1OC23CCCCC2C(C#N)(C(=N)O3)C1(C#N)C#N (stereo not given) | 89.9% |
| COc1ccc(-c2c[nH]c(C(=O)O)c2-c2cc(OC)c(OC)c(OC)c2)cc1 | 65.8% |
| NC(N)=NC(N)=NCCCc1ccco1 | 115% |
| CN1Cn2c(ccc2C(F)(F)F)C(=O)CS1(=O)=O | 105% |
| CCCc1cc(C(N)=S)ccn1 | 98.1% |
| C#CCn1cnc2cnc(Nc3cccc(NC(=O)CCl)c3)nc21 | 3.26% [6.25 µM] (active) |
| CC1=C2[C@@H](CC1)[C@]1(C)O[C@@](C3CC3)(C[C@H]1OC(=O)CO)[C@H]2OC(=O)/C=C/c1ccccc1 | 6.63% (active) |
| CCCn1nc(C(=O)N2CCCCC2)c2c1CCC(N1CCC(c3ccncc3)CC1)C2 (stereo not given) | 79.5% |
| Cc1c(O)c(O)cc2c3c(oc12)CC(c1ccc2c(c1)OCO2)CC3=O (stereo not given) | 74.6% |
| COc1ccc(Nc2nn3c(SCC(=O)c4ccc(C)cc4)nnc3s2)cc1 | 92.2% |
| N#Cc1c(-c2cccc(F)c2)cc(-c2cccnc2)[nH]c1=O | 98.3% |
| O=[N+]([O-])c1ccc2[nH]c3nccc(NCc4cccc(Cl)c4)c3c2c1 | 70% |
